HEK293 tox – cytotoxic compounds in HEK 293 cells; HEK 293 viability, ATP luminescence (CellTiter-Glo), 48-72 h; Potency, µM (series often up to 115 µM), usual class: inhibitors; actives 6.6% (n = 94,000); AID 1345083; note: nearly all actives have a fitted effect of over 60% in size
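ATP-coupled CellTiter-Glo luminescence served as viability read-out, recorded 10 min after reagent addition at room temperature. HEK 293 cells, 250 cells/well, had been incubated with pintool-transferred compound for 48 or 72 hr at 37 degree Celsius.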
FLuc inh – blocks purified firefly luciferase enzyme activity | P08659 | purified P. pyralis luciferase, luminescence, biochemical | actives 2.5% (n = 76,000) | Potency, µM (series often up to 115 µM), hits mostly inhibitors; note: nearly all actives have a fitted effect of over 65% in size
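FLuc 10nM, D-luciferin 10uM, ATP 10uM, Mg acetate 10mM, Tris acetate pH 7.5, Tween/BSA; cpd qHTS; enzyme added last; CCD luminescence.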
hNpr1 antagonist – blocks ANP-stimulated signaling of human Npr1 receptor; P16066; HEK293 hNpr1 GloSensor cGMP, ANP-stimulated luminescence; Potency, µM (highest dose often 46.3 µM), hits mostly inhibitors; actives 1.6% (n = 76,000); AID 1347048; calls by dose curve; note: nearly all actives have a fitted effect of over 60% in size
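HEK293 cells stably expressing human Npr1 and cGMP GloSensor pGS-40F, loaded 2 h with 2% GloSensor reagent, given compound 30 min at room temperature. Luminescence read before and 20 min after 0.1 nM hNppA.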
NIH3T3 tox – cytotoxic compounds in NIH 3T3 cells. NIH 3T3 viability, CellTiter-Glo ATP luminescence, 48-72 h. actives 4.3% (n = 94,000). Potency, µM (highest dose often 96.7 µM), usual class: inhibitors. AID 1345082; note: nearly all actives have a fitted effect of over 55% in size
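Viability of NIH 3T3 cells after 48 or 72 hr compound treatment at 37 °C was assessed by CellTiter-Glo, with luminescence imaged following a 10 min room-temperature step.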
Numbers stand for hits; 0 = inactive; ? = inconclusive; - = no result shown; ! = not confirmed by another sample. Sampled rows, rich in hits. Any-hit rate of the full collection: about 11%. Unless noted, calls come from the whole dose curve; as a rule, active = well fitted curve in the direction sought with a large enough effect; inconclusive = small, poorly fitted or top-dose-only effect, or another doubt; inactive = no such curve, though single readings can be large; an effect the other way counts as inactive or inconclusive.

SMILES | HEK293 tox | FLuc inh | hNpr1 antagonist | NIH3T3 tox
COc1cc(C)ccc1OCc1cc(C(=O)N(C)Cc2ncccc2C)no1 | 40µM | 0 | 0 | 35µM
CCCCCC(=O)N1CCC(=O)N(C)C[C@H]2COc3ccc(C)cc3[C@H]21 | 0 | - | - | ?
COc1ccccc1CNC(=O)[C@@H]1Cc2cn(C)c3cccc(c23)[C@H](CC(C)C)N1 | 45µM | 0 | 0 | 50µM
c1cncc(-c2cnc3n[nH]c(-c4ccc5c(c4)OCO5)c3n2)c1 | 28µM | 0 | 0 | ?
COc1ccccc1-c1ccc(CN2CCCCC2C(=O)NCc2cccc(F)c2)cc1 (stereo not drawn) | 31.6µM! | - | - | ?
CCOc1ccccc1NC(=O)N1CCCC(c2noc(COc3ccccc3)n2)C1 (stereo not drawn) | ? | 0 | 0 | ?
CCCNC(=O)NC[C@@H]1C=C(C)[C@H](Cc2nc3nc(OC)ccc3[nH]2)C[C@H]1C(C)C | 63µM | 0 | 0 | 89µM
COCc1ccc2c(c1)c(OC(C)(C)C(=O)N1CCOCC1)nn2Cc1cccc(OC)c1 | 0 | 0 | 0 | 4µM
CCOc1ccccc1C(=O)N1CCC[C@H]1c1nc(-c2ccc(F)cc2)no1 | 35µM | 0 | 0 | ?
O=C(NCC1Cn2cccc2CN1Cc1ccccc1)C1CC1 (stereo not drawn) | ? | ? | 0 | ?
COC(=O)N1CCCC(C(=O)N2CCC(c3nc4ncccc4[nH]3)CC2)C1 (stereo not drawn) | 0 | - | - | 0
COc1ccc(C(=O)N2CCN(c3nc4ncccc4o3)CC2)cc1 | 0 | 0 | 0 | 0
CCOc1ccc(CC(=O)NCCn2ccn3nc(-c4ccc(C)cc4C)cc3c2=O)cc1 | ? | 25.1µM | ? | ?
CCN(CC)C(=O)[C@@H]1C[C@H](NC(=O)c2ccc[nH]2)CN1Cc1ccncc1 | 0 | 0 | 0 | ?
O=C(Nc1cccnc1)c1nnn2c1CN(Cc1ccccc1F)C(=O)CC2 | 0 | 0 | 0 | 100µM
O=C1N(C2CCN(S(=O)(=O)c3cccnc3)CC2)C(c2ccncc2)C12CCCCC2 (stereo not drawn) | 0 | 0 | 0 | 0
COCCn1cnc2ccc(-c3cccc(O)c3)nc2c1=O | 0 | 0 | 0 | 22µM
O=C(C1CCCN1[S+](=O)([O-])c1cccs1)N1CCC(c2nc3ccncc3[nH]2)CC1 (stereo not drawn) | 0 | - | - | 0
Cc1nnc(-c2cc(-c3cccnc3)ccn2)n1C1CCCCC1 | 0 | 0 | 0 | 89µM
O=C(NC1CC1)C1CCCCN1Cc1ccc(-c2ccsc2)cc1 (stereo not drawn) | ? | - | - | 79.4µM
Clc1cccc(-c2ccc(CNc3ncncn3)o2)c1 | 31.6µM | ? | ? | ?
CCCNC(=O)N1CCCCCNC(=O)CC1c1ccccc1 (stereo not drawn) | 0 | 0 | 0 | 0
COc1ccc(-c2cc(N3CCCN(C(=O)c4cc(OC)cc(OC)c4)CC3)n[nH]2)cc1 | ? | 0 | 0 | 0
Cc1ccccc1CC(=O)N1C[C@@H](CO)[C@H](NC(=O)c2ccccc2)C1 | 0 | - | - | 0
COc1cccc(C(=O)N2CCCN(c3cc(-c4ccc(Cl)cc4)[nH]n3)CC2)c1 | ? | 0 | ? | ?
SMILES | HEK293 tox | FLuc inh | hNpr1 antagonist | NIH3T3 tox
COCc1cc(C[C@H]2CNCC[C@H]2CC(=O)N(C)Cc2ccccc2)no1 | 0 | 0 | 0 | 0
O=C(NC1CCN(c2nccc(Nc3ccccc3Cl)n2)CC1)c1ccc(C(F)(F)F)cc1 | 40µM | - | - | 32µM
COc1ccccc1C(=O)N1CC(=O)N(Cc2cccs2)CC(O)C1 (stereo not drawn) | ? | - | - | 0
Cc1ccc2c(n1)N(C)[C@H](CO)CCN(C(=O)Nc1ccccc1)C2 | 0 | 0 | 0 | 0
COc1ccccc1-c1cccc(CN2CCCC(C(=O)NCC(F)F)C2)c1 (stereo not drawn) | 40µM | - | - | ?
COCCn1c(=O)c(C(=O)N2CCN(C(=O)c3ccc(C(F)(F)F)cc3)CC2)nc2cccnc21 | 0 | - | - | 0
COc1ccc(CNC(=O)C2CCN(Cc3ccccc3-c3ccccc3F)CC2)cc1 | 45µM | - | - | ?
CN(Cc1ccccc1)Cc1cccc(C(F)(F)F)c1 | 0 | - | - | 0
COCCN1CCNc2cc(Nc3cccc(N(C)C)c3)ncc2C1 | ? | ? | 0 | ?
Cc1noc(C)c1-c1cc2cc(CO)oc2c(NCc2cccc(F)c2)n1 | ? | 0 | 0 | 25.1µM
C[S+](=O)([O-])c1ccc(-c2nc(C(=O)NCc3ccc(F)cc3)n3ccccc23)cc1 | 0 | - | - | 0
COc1cccc(-c2ccc(C(=O)N3CCC(N[S+](=O)([O-])c4ccc(C)cc4)CC3)cc2)c1 | 11µM | - | - | ?
CC1(C)[C@H]2CC[C@@H](CNC(=O)c3cncc(Br)c3)[C@@H]1C2 | 79µM | 0 | 0 | ?
O=C(CN1CC2CC(C1)[C@H]1CCCC(=O)N1C2)N1CCC(Cc2ccccc2)CC1 (stereo partly drawn) | 0 | 0 | 0 | 0
CC(=O)NCCNC[C@@H]1C=C(C)[C@H](Cc2nnc(-c3ccccc3)o2)C[C@H]1C(C)C | 56µM | 0 | 0 | 89µM
COc1ccc(-c2[nH]nc3ncc(-c4ccccc4O)nc23)cc1F | ? | 0 | 0 | ?
Cc1ccc2c(n1)N(C)[C@H](CO)CCN(Cc1ccc(OC(F)(F)F)cc1)C2 | 79µM | 0 | 0 | ?
Cc1ccc2nc([C@H]3CCN(Cc4ccc(C(F)(F)F)cc4)C3)[nH]c2c1 | 28µM | 0 | ? | 35µM
CCc1noc(-c2ccn3c(CNC(=O)c4ccc(C)c(C)c4)nnc3c2)n1 | 0 | 0 | 0 | 0
Cc1ccc(Cl)cc1NC(=O)N1CCC(n2cnnc2C2CC2)C1 (stereo not drawn) | ? | 0 | 0 | 0
Cc1ccc(-c2ccccc2CN2CCC(C(=O)NCC3CC3)CC2)cc1Cl | 35µM | - | - | ?
Cc1noc(C)c1-c1cc2cc(CN(C)C)oc2c(Nc2cccc([S+](C)(=O)[O-])c2)n1 | 50µM | 0 | 0 | 45µM
Cn1cccc1-c1noc(C2CCN(C(=O)CCn3cnc4ccccc43)CC2)n1 | ? | - | - | 0
O=C(NC1CCCC1)c1nc2cccnc2n(C2CC2)c1=O | 0 | - | - | 0
COc1ccccc1-c1cccc(CN2CCCC(C(=O)N3CCN(Cc4ccccc4)CC3)C2)c1 (stereo not drawn) | 39.8µM | - | - | 35.5µM
CC(C)CN1C(=O)COC[C@@H]1[C@H](O)c1ccc(NC(=O)c2ccc(F)cc2)cc1 | 0 | ? | 0 | 0
CC1=C[C@@H](CN2CCC[C@H]2CO)[C@H](C(C)C)C[C@H]1Cc1nnc(-c2ccc(N(C)C)cc2)o1 | 44.7µM | 0 | 0 | 39.8µM
CN1CCC(N[C@H]2C[C@@H](Cc3cc(C(C)(C)C)on3)C2(C)C)CC1 | 28µM | 0 | 0 | 50µM

From PubChem
